Records with an inconclusive call do not appear. The source made the active and inactive calls. Unless noted, the call rests on the fitted dose curve; in most records, active means well fitted curve in the direction sought with a large enough effect in the repeat runs; inconclusive means weak or mixed curves; inactive means no such curve, though single readings can be large; an effect the other way counts as inactive or inconclusive.
What was measured:
[1] = qHTS assay to identify small molecule agonists of the vitamin D receptor (VDR) signaling pathway - cell viability counter screen (AID 743224); further: series mostly up to about 63 µM; nearly all actives have a fitted effect of over 50% in size
In short: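 CellTiter-Glo viability readout on VDR-bla cells, measured after 16 h of compound treatment at 37C in the same wells.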

[2] = qHTS assay to identify small molecule agonists of the NFkB signaling pathway (AID 1159509; active means well fitted curve in the direction sought with a large enough effect in the signal ratio in the repeat runs, not every such curve was filed as active; the % refers to the signal ratio; further: series mostly up to about 61 µM)
In short: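 Agonist activity was read as beta-lactamase-driven FRET change (460 and 530 nm emission, 405 nm excitation) following 1.5 hr substrate loading at room temperature. Beforehand, ME-180 NFkB-bla reporter cells were treated with compounds for 5 hr at 37 C.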

[3] = qHTS assay to identify small molecule agonists of the NFkB signaling pathway - cell viability counter screen (AID 1159515; calls by dose curve; further: series mostly up to about 61 µM; nearly all actives have a fitted effect of over 55% in size)
In short: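 Tox21 library compounds were tested for cytotoxicity against NFkB-bla ME-180 cells during a 5 hr exposure at 37 C. CellTiter-Glo luminescence served as the viability read-out.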

[4] = qHTS assay to identify small molecule agonists of the endoplasmic reticulum stress response signaling pathway (AID 1159516; active means well fitted activation curve with a large enough effect in the signal ratio in the repeat runs, not every such curve was filed as active; the % refers to the signal ratio)
In short: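 Fluorescence at 460 and 530 nm (405 nm excitation) reports beta-lactamase from an ER stress response element in HeLa cells treated 5 hr at 37 C.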

[5] = qHTS assay to identify small molecule agonists of the endoplasmic reticulum stress response signaling pathway - cell viability counter screen (AID 1159517; calls by dose curve; further: series mostly up to about 61 µM; nearly all actives have a fitted effect of over 50% in size)
In short: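 ESRE-bla HeLa cells (1,500/well) were plated overnight at 37 C and exposed to compounds for 5 hr. After the 2 hr beta-lactamase substrate read, CellTiter-Glo went into the same wells, and luminescence was read after 30 min at room temperature.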

[6] = qHTS assay to identify small molecule antagonists of the retinoid-related orphan receptor gamma (ROR-gamma) signaling pathway - cell viability counter screen (AID 1159520); further: nearly all actives have a fitted effect of over 50% in size
In short: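 Cytotoxicity was read from cellular ATP (CellTiter-Glo luminescence) after 16 hr at 37 C with 1 uM doxycycline induction. The inducer was added 2 hr after compound transfer to Tet-on ROR gamma CHO cells.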

[7] = biological target: Nuclear receptor ROR-gamma (Homo sapiens) (UniProt P51449); assay: qHTS assay to identify small molecule antagonists of the retinoid-related orphan receptor gamma (ROR-gamma) signaling pathway (AID 1159521;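 further: CHO cells with doxycycline inducible ROR-gamma driving an RORE luciferase reporter; top concentration of the series differs between compounds; nearly all actives have a fitted effect of over 50% in size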)
In short: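 Decreased RORE-driven luciferase luminescence indicates antagonism. Tet-on RORγ CHO cells received compound, then 1 uM final doxycycline 2 h later; signal read after 16 h incubation.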

[8] = qHTS assay to identify small molecule agonists of the AP-1 signaling pathway (AID 1159526; calls by dose curve)
[9] = biological target: Retinoic acid receptor RXR-alpha (Homo sapiens) (UniProt P19793); assay: qHTS assay to identify small molecule agonists of the RXR signaling pathway (AID 1159527; calls by dose curve; further: nearly all actives have a fitted effect of over 35% in size)
In short: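 16 hr incubation of compound-treated RXR-alpha-UAS-bla HEK 293T cells (2% charcoal-stripped FBS, 37 C) preceded a 2 hr room-temperature LiveBLAzer FRET substrate step and blue/green fluorescence measurement.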

[10] = qHTS assay to identify small molecule agonists of the RXR signaling pathway - cell viability counter screen (AID 1159529)
In short: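 In this parallel viability measure, GeneBLAzer RXR-alpha HEK 293T cells (2% charcoal-stripped FBS) were given a 5 hr preincubation, treated with compounds 16 hr at 37 C, and read by CellTiter-Glo luminescence.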

[11] = qHTS assay to identify small molecule antagonists of the retinoid acid receptor (RAR) signaling pathway - cell viability counter screen (AID 1159551); further: nearly all actives have a fitted effect of over 35% in size
In short: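 In this counter screen, the RARE-luciferase line C3RL4 was exposed for 6 h at 37 C and 5% CO2 to compounds with retinol at 1 uM final. Cellular ATP, read by luminescence, served as the viability measure.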

[12] = qHTS assay to identify small molecule antagonists of the retinoic acid receptor (RAR) signaling pathway (AID 1159552; further: nearly all actives have a fitted effect of over 50% in size)
In short: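 C3RL4 RARE-luc cells, overnight plating; retinol 1 uM final added right after compound; 6 hr 37 C; luciferase read at 30 min RT.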

[13] = biological target: Luciferin 4-monooxygenase (Photinus pyralis) (UniProt P08659); assay: qHTS assay to identify small molecule inhibitors of firefly luciferase (AID 1224835); further: series mostly up to about 120 µM; nearly all actives have a fitted effect of over 25% in size
In short: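 Inhibition of purified Photinus luciferase is measured by luminescence. Substrate levels (D-luciferin, ATP) sit at their KM values. Each compound is tested in a concentration series.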

[14] = qHTS assay to identify small molecule agonists of the constitutive androstane receptor (CAR) signaling pathway - cell viability counter screen (AID 1224836); further: series mostly up to about 92 µM; nearly all actives have a fitted effect of over 45% in size
In short: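 Using CellTiter-Fluor, viability of HepG2 cells harbouring hCAR and CYP2B6-2.2kb was measured following 23 h incubation with a 15-concentration compound series plus PK11195 (0.75 uM final).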

[15] = qHTS assay to identify small molecule antagonists of the constitutive androstane receptor (CAR) signaling pathway - cell viability counter screen (AID 1224837); further: series mostly up to about 92 µM; nearly all actives have a fitted effect of over 45% in size
In short: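 CITCO at 50 nM final was added alongside compounds (15 concentrations) to double-stable hCAR/CYP2B6-2.2kb HepG2 cells. Following 23 hr at 37 C, cell viability was quantified by CellTiter-Fluor fluorescence intensity.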

[16] = biological target: Nuclear receptor subfamily 1 group I member 3 (Homo sapiens) (UniProt Q14994); assay: qHTS assay to identify small molecule antagonists of the constitutive androstane receptor (CAR) signaling pathway (AID 1224838); further: nearly all actives have a fitted effect of over 40% in size
In short: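 Inhibition of CITCO-driven (50 nM final) CYP2B6 reporter expression is measured in HepG2 cells stably carrying hCAR. Fifteen compound concentrations are applied for 24 h at 37 C, followed by luciferase luminescence.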

[17] = qHTS assay to identify small molecule antagonists of the vitamin D receptor (VDR) signaling pathway - cell viability counter screen (AID 743225); further: nearly all actives have a fitted effect of over 50% in size
In short: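 Parallel cytotoxicity test: VDR-UAS-bla HEK 293T, 3 nM (final) 1-alpha,25-dihydroxyvitamin D3 with test compound, 16 h, 37C. Endpoint is CellTiter-Glo luminescence in the same wells.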

[18] = qHTS assay to identify small molecule agonists of the retinoic acid receptor (RAR) signaling pathway (AID 1159553)
In short: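 In this cell-based screen, 1,000 C3RL4 cells per well were cultured overnight, dosed with test chemicals in DMSO for 6 hr, and assessed for RARE luciferase luminescence.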

[19] = qHTS assay to identify small molecule antagonists of the estrogen related receptor (ERR) signaling pathway from Tox21 library - cell viability counter screen (AID 1224834); further: nearly all actives have a fitted effect of over 30% in size
In short: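 Counter screen run in ERR cells (2,000 cells/well): cells pre-incubated 6 h, then treated with compounds for 17.5 h at 37 C. Fluorescence was read 30 min after CellTiter-Fluor addition.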

[20] = qHTS assay to identify small molecule agonists of the AP-1 signaling pathway - cell viability counter screen (AID 1159525; calls by dose curve; further: nearly all actives have a fitted effect of over 55% in size)
In short: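 Intracellular ATP by Cell Titer Glo luminescence (30 min, RT) in the same ME-180 AP-1-bla wells after the 5 h compound exposure at 37 °C. Normalised to tetra n-octyl ammonium bromide and DMSO controls.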

Measured: Potency

Retinoic acid receptor RXR-alpha (Homo sapiens), sequence (P19793 whole entry, looked up): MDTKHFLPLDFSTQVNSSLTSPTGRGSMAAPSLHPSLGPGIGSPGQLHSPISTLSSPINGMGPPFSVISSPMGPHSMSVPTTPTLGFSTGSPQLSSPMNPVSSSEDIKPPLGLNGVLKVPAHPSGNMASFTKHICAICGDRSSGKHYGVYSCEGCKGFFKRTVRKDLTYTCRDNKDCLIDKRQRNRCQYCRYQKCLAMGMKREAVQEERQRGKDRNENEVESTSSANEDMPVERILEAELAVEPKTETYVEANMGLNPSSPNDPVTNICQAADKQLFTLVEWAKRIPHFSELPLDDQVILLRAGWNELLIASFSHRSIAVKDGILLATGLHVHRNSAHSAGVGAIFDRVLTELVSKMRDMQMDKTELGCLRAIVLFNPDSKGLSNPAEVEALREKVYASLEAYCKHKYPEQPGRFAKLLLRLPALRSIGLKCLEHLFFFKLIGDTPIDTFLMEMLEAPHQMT
Luciferin 4-monooxygenase (Photinus pyralis), sequence (P08659 whole entry, looked up): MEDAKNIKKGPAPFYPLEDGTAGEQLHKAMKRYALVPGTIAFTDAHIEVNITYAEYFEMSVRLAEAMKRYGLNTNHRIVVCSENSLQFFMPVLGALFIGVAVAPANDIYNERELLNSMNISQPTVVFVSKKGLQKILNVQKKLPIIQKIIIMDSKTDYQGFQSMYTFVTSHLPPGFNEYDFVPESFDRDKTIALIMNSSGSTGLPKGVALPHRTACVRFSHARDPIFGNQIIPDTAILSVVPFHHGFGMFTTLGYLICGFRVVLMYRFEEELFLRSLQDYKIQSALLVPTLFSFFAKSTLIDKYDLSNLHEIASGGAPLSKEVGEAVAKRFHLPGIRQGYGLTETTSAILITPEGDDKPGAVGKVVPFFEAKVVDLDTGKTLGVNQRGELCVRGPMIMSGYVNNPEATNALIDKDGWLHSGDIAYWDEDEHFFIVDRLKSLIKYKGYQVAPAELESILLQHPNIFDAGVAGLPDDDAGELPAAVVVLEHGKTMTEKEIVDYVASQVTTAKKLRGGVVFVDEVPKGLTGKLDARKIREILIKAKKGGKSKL
Nuclear receptor subfamily 1 group I member 3 (Homo sapiens), sequence (Q14994 whole entry, looked up): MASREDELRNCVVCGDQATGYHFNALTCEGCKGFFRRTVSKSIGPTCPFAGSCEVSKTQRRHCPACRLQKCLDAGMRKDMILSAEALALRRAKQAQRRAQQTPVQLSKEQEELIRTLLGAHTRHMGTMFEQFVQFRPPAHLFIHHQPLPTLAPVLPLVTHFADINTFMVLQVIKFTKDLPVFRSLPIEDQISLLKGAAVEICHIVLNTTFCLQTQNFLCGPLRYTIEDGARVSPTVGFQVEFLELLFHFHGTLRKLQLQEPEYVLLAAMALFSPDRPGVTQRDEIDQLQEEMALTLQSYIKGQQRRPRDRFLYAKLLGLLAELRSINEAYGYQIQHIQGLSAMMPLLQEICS

Cc1ccc(C(=O)O)cc1[N+](=O)[O-]
inactive: [1] | [2] | [3] | [4] | [5] | [6] | [7] | [8] | [9] | [10] | [11] | [12] | [13] | [14] | [15] | [16]

CC/C(C)=N\O[Si](C)(O/N=C(\C)CC)O/N=C(\C)CC
inactive: [1] | [17] | [2] | [3] | [4] | [5] | [6] | [7] | [8] | [9] | [10] | [11] | [12] | [18] | [13] | [14] | [15] | [16]

CC(=O)OCC(=O)Nc1cc(C#N)cc(NC(=O)COC(C)=O)c1Cl
inactive: [1] | [2] | [3] | [4] | [5] | [6] | [8] | [9] | [10] | [11] | [12] | [18] | [13] | [14] | [15] | [16]

CC1=C(C(=O)O)N2C(=O)[C@@H](NC(=O)[C@H](N)c3ccccc3)[C@H]2SC1
inactive: [1] | [17] | [2] | [3] | [4] | [5] | [6] | [7] | [8] | [10] | [11] | [12] | [18] | [19] | [13] | [14] | [15] | [16]

CCC/C=C(\C=O)CC
inactive: [1] | [2] | [3] | [4] | [5] | [6] | [20] | [8] | [9] | [10] | [11] | [12] | [19] | [13] | [14] | [15] | [16]

O=[N+]([O-])c1c(Cl)cc(Cl)cc1Cl
inactive: [1] | [17] | [2] | [3] | [4] | [5] | [6] | [20] | [8] | [9] | [10] | [11] | [12] | [18] | [19] | [13] | [14] | [15] | [16]

COS(=O)(=O)O
inactive: [1] | [17] | [2] | [3] | [4] | [5] | [6] | [20] | [8] | [9] | [10] | [11] | [12] | [18] | [19] | [13] | [14] | [15] | [16]

CC(O)COC(C)(C)C (centres undefined)
inactive: [1] | [2] | [3] | [4] | [5] | [6] | [20] | [8] | [9] | [10] | [11] | [12] | [18] | [19] | [13] | [14] | [15] | [16]

O=C(NCN1CCOCC1)c1cnccn1
inactive: [1] | [2] | [3] | [4] | [5] | [6] | [20] | [8] | [9] | [10] | [11] | [12] | [19] | [13] | [14] | [15] | [16]

CC(C)Cn1cnc2c1c(=O)n(C)c(=O)n2C
inactive: [1] | [17] | [2] | [3] | [4] | [5] | [6] | [20] | [8] | [9] | [10] | [11] | [12] | [18] | [19] | [13] | [14] | [15] | [16]

CCOC(=O)CC1(C)OCC(C)O1 (centres undefined)
inactive: [1] | [17] | [2] | [3] | [4] | [5] | [6] | [20] | [8] | [9] | [10] | [12] | [18] | [19] | [13] | [14] | [15] | [16]

CCO[Si](CC)(OCC)OCC
inactive: [1] | [17] | [2] | [3] | [4] | [5] | [6] | [20] | [8] | [9] | [10] | [11] | [12] | [13] | [14] | [15] | [16]

CN(C)CCCO[C@@H]1[C@H]2OC(C)(C)O[C@H]2O[C@@H]1C(O)CO (some centres undefined)
inactive: [17] | [2] | [3] | [4] | [5] | [6] | [8] | [9] | [10] | [11] | [12] | [18] | [19] | [13] | [14] | [15] | [16]

Cn1c(=O)c2[nH]c(Br)nc2n(C)c1=O
inactive: [1] | [2] | [3] | [4] | [5] | [6] | [20] | [8] | [9] | [10] | [11] | [12] | [18] | [13] | [14] | [15] | [16]

c1ccc(-c2nn[nH]n2)cc1
inactive: [1] | [17] | [2] | [3] | [4] | [5] | [6] | [7] | [8] | [9] | [10] | [11] | [12] | [18] | [13] | [14] | [15] | [16]
